# Screening data as filed in PubChem BioAssay.
# Sa ugtP lethal: compounds lethal to S. aureus RN4220 ugtP deletion mutant; OD600 growth, 16 h; growth inhibition, % (test concentration not listed); hit rate 0.54% among 330,000; in the data active means growth inhibition above about 68%;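 further: plate controls were untreated wells for no effect and antibiotic for full effect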
# SSB-PriA inh: inhibitors of Klebsiella pneumoniae PriA binding to SSB C-terminal tail | hit rate 0.6% among 430,000 | AlphaScreen SSBct-PriA binding, biotinylated peptide | inhibition, % at 33 µM; in the data active means inhibition mostly above about 37%, no sharp cut-off; inactive means mostly below about 20%;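 further: plate controls were negative control peptide for no effect and reference peptide for full effect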
# Sa RN4220 lethal: S. aureus RN4220 growth inhibition. OD600, 16 h. inhibition, % (concentration not given with the values). hit rate 0.33% among 330,000. AID 1259311; in the data active means inhibition above about 85%;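 further: plate controls were untreated cells for no effect and reference antibiotic for full effect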
# * marks the source's active call; other numbers are inactive results; i = inactive; · = not tested or not shown; + = active, no number. Only some compounds are listed: those with a hit (about 1% of all), similar ones and a draw of the others.
SMILES,Sa ugtP lethal,SSB-PriA inh,Sa RN4220 lethal
O=C(Cc1csc2nc(-c3ccccc3)cn12)N1CCN(c2ccccc2)CC1,·,-1,·
CN=c1scc(-c2cc(OC)ccc2OC)n1N=Cc1c(C)[nH]c2ccccc12,-30,45*,-7
NC1=C(Br)C(=O)c2ccccc2C1=O,95*,6,77
Cc1ccc2[nH]c3c(=O)n(CC(=O)NC(C)CCc4ccccc4)cnc3c2c1 (stereo not drawn),·,-2,·
CCCSC1=C(C#N)[C@H](c2cc(OC)ccc2OC)CC(=O)N1,·,-4,·
CN(C)C(CNC(=O)c1cccc(F)c1)c1ccco1 (stereo not drawn),·,-28,·
O=C(O)c1cccc(NC(=S)NC(NC(=O)c2cccc([N+](=O)[O-])c2)C(Cl)(Cl)Cl)c1 (stereo not drawn),0,-6,5
Cc1ccc2c(c1)c1c3n2CCCNC3CCC1 (stereo not drawn),-6,5,3
CCNC(=O)CN1C(=O)NC2(CCOc3ccccc32)C1=O (stereo not drawn),6,-8,1
O=S(=O)(Nc1ccc2c(c1)N(S(=O)(=O)c1ccc(F)cc1)CCC2)c1ccc(Cl)s1,·,-3,·
COc1ccc(-c2nc3oc4cc(OC)ccc4c(=O)c3c(=O)n2Cc2ccco2)cc1,98*,-6,28
Cc1ccc(-c2nc3ccccc3o2)cc1NC(=S)NC(=O)/C=C/c1ccco1,25,12,6
C=CCNC(=S)N/N=C\c1ccc(-c2cccc([N+](=O)[O-])c2)o1,·,4,·
CNCC(CC1CCCCC1)NCC(Cc1ccccc1)NCCC12CC3CC(CC(C3)C1)C2 (stereo not drawn),101*,·,100*
CCCCS(=O)(=O)NC(C)Cc1ccco1 (stereo not drawn),·,-21,·
COC(=O)c1c(-c2ccc(C)c(C)c2)csc1NC(=O)CN1CCCCCC1,·,-8,·
O=S(=O)(c1ccccc1)c1nc(-c2ccccc2)oc1N1CCCC1,-1,-4,-4
CCc1ccc(-c2csc(-c3c[nH]c4ccccc34)n2)cc1,85*,-10,-2
C[C@H]1CCCN(S(=O)(=O)c2ccc(C(=O)Nc3nnc(Cc4cccs4)o3)cc2)C1,·,91*,·
O=C(O)c1cccnc1SCc1ccc([N+](=O)[O-])cc1,11,-10,7
Cc1onc(-c2ccccc2Cl)c1C(=O)NCCn1ncc2c(=O)n(Cc3ccccc3F)cnc21,·,-9,·
COC(=O)CSC1CCN(C(=O)CCNS(=O)(=O)c2c(C)c(C)cc(C)c2C)C1 (stereo not drawn),·,8,·
Cc1cc(C=c2sc3nc4ccccc4n3c2=O)c(C)n1-c1ccc(C(=O)O)cc1,100*,-5,88
O=C(NN=Cc1ccc([N+](=O)[O-])o1)c1cc(-c2ccc(-c3ccccc3)cc2)nc2ccccc12,4,4,28
COC(=O)N1CCC(CNC(=O)c2nc3ccccc3s2)CC1,·,-6,·
SMILES,Sa ugtP lethal,SSB-PriA inh,Sa RN4220 lethal
O=S(=O)(Cc1cccc(Cl)c1)NCC(c1ccsc1)N1CCOCC1 (stereo not drawn),·,5,·
O=C(CSc1nccn1-c1ccc(F)cc1)Nc1ccc(Br)cc1,·,60*,·
O=C(NCc1cccnc1)NC(=O)c1ccccc1,·,4,·
CCOc1ccc(NC(=O)CCC(=O)NN=Cc2ccc3c(c2)OCO3)cc1,·,-9,·
CN(C)C1C(=O)C(C(N)=O)=C(O)C2(O)C(=O)C3=C(O)c4c(O)cccc4C(C)(O)C3C(O)C12 (stereo not drawn),100*,-7,100*
c1cnn(-c2ccc(N3CCNCC3)nn2)c1,·,3,·
N#Cc1nc(-c2cccs2)oc1N1CCN(Cc2ccccc2)CC1,17,41*,10
CCCCN1C(=N)N(C(CCC)CN2CCCC2CN2C(N)=NCC2Cc2ccccc2)CC1Cc1ccccc1 (stereo not drawn),98*,·,82
O=[N+]([O-])c1cccc(N=Nc2ccc(O)cc2O)c1,45,17,56
NC(=O)c1sc2nnc(-c3ccccc3)c(-c3ccccc3)c2c1N,84*,-2,2
NC1=NCC(Cc2ccccc2)N1CCc1cc(C(F)(F)F)cc(C(F)(F)F)c1 (stereo not drawn),-1,·,-16
Cc1nnsc1C(=O)N[C@@H](C)Cc1ccco1,·,-7,·
O=C(Nc1ccc(Cl)c(Cl)c1)OCc1cccnc1,100*,-16,100*
O=C(Nc1ccc(Cl)cc1)Nc1nc(C(=O)O)cs1,·,87*,·
CCC1(C)Cc2ccccc2-c2nc(NN)[nH]c(=O)c21 (stereo not drawn),1,0,7
CCOC(=O)c1c(N=Cc2cccc(C)c2O)sc2c1CCN(C)C2,2,32,6
O=C(c1cc(C2CC2)on1)N1CCCSC[C@@H]1CN1CCCCC1,·,-5,·
Cc1cc(N2C(=O)C(=O)C(=C(O)c3ccc(F)cc3)C2c2ccc(Cl)cc2)no1 (stereo not drawn),·,-10,·
O=C1c2cccc3cccc(c23)C(=O)N1CCN1CCN(C(=S)Nc2ccccc2)CC1,98*,-3,93*
COC(=O)c1ccc(C(=O)Nc2nc(-c3ccc(C)cc3C)cs2)cc1,·,-37,·
Cc1ccc(C=Nn2c(-c3ccccn3)n[nH]c2=S)o1,3,72*,4
O=C(CCCSc1ccccc1)Nc1ccc2sccc2c1,·,-6,·
CC1CCc2c(sc3nc(SCCC(=O)Nc4ccc(F)cc4)n(-c4ccccc4)c(=O)c23)C1 (stereo not drawn),·,-15,·
COc1ccccc1-n1cc(-c2ccccc2)c2c(=S)nc[nH]c21,-5,41*,0
O=C(Cn1ncccc1=O)N1CCN(c2ccc(-c3ccccn3)nn2)CC1,·,130*,·
SMILES,Sa ugtP lethal,SSB-PriA inh,Sa RN4220 lethal
Oc1ccc(COc2cccc3cccnc23)c2cccnc12,·,32,·
C[n+]1c2n(c3ccccc31)N=C(c1ccccc1)CS2,-2,2,1
Cc1nc(SCc2ccccc2F)c2cnn(-c3ccccc3)c2n1,+,·,97
CCC1Sc2ccc(S(=O)(=O)Nc3ccc(OC)c(OC)c3)cc2NC1=O (stereo not drawn),1,-2,8
N#Cc1nc(COc2ccc(F)cc2)oc1NCCCn1ccnc1,1,10,2
O=C(O)c1cncc2c1NCCC2,·,-5,·
CC(C)Sc1ccc(CC(=O)NCC2CCCN2c2nccs2)cc1 (stereo not drawn),·,18,·
O=C(Nc1ccc(Nc2ccccc2)cc1)c1ccc(Cl)c([N+](=O)[O-])c1,-17,52*,-7
COc1ccc(N2CCN(c3ncnc4scc(-c5ccc(C)cc5)c34)CC2)cc1,5,19,4
N/C(=N\OC(=O)Cc1ccccc1)c1ccccn1,10,·,7
O=C(CC(NCc1ccccn1)C(=O)O)Nc1ccccc1Cl (stereo not drawn),-2,97*,7
COC(=O)c1ccc(NC(=O)Cn2nc(C)c3cnn(C(C)(C)C)c3c2=O)cc1,·,-3,·
CCOC(=O)C1CCN(c2c(C(=O)c3ccccc3)cnc3ccc(Cl)cc23)CC1,100*,4,55
CN1CCN(c2cc(NC(=O)COc3ccccc3F)ncn2)CC1,·,-5,·
CCCNC(=O)CCCCn1c(=O)c2ccccc2n(CC(=O)Nc2ccccc2Cl)c1=O,·,0,·
O=C(Oc1c(CN2CCOCC2)cc(Cl)c2cccnc12)c1ccccc1Cl,-1,47*,5
Cc1ccc(OC2CCN(C(=O)CN3CCN(c4ccccc4F)C3=O)C2)nn1 (stereo not drawn),·,5,·
O=c1oc2cc(Oc3ccc(C(F)(F)F)cc3[N+](=O)[O-])ccc2c2c1CCC2,7,-7,7
O=C(Nc1nnc(-c2ccc(F)cc2)o1)C1CCCN1S(=O)(=O)c1cccs1 (stereo not drawn),9,-4,6
O=S(=O)(NCCCN1CCOC(c2ccccc2)C1)c1ccc2ccccc2c1 (stereo not drawn),·,13,·
CCc1nnc(C2CCN(C(=O)c3ccco3)CC2)s1,·,-11,·
Cc1ccc(OCc2nc(C#N)c(N3CCN(Cc4ccccc4)CC3)o2)cc1,10,-6,2
O=C(NCCCn1ccnc1)Nc1cc(Cl)cc(Cl)c1,·,57*,·
O=C(COc1ccc(F)cc1)Nc1nnc(S(=O)(=O)N2CCCC2)s1,-14,-25,2
CS(=O)(=O)Nc1ccc(C2=NN(C(=O)c3ccco3)C(c3ccccc3F)C2)cc1 (stereo not drawn),-6,7,-2
